According to PubChem BioAssay (NCI):
About 79,000 compounds went through this panel and 15% of them were active in at least one assay; those are over-represented in the sample as a whole. Unmarked numbers belong to inactive results. Activity calls are given as the source filed them. Rule as the data show it: active = growth inhibition above about 70%; inactive = the rest.

Assays:
[1] = NCI Yeast Anticancer Drug Screen. Data for the rad52 strain (AID 147);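 also: 0% = growth of vehicle-treated control cultures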; settings: S. cerevisiae rad52 mutant growth inhibition, hits give high values
In short: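 Inhibition of yeast growth, referenced to vehicle controls, was the measured output for a strain with defective DNA damage repair.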

[2] = NCI Yeast Anticancer Drug Screen. Data for the wt1 strain (AID 149);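 also: 0% = growth of vehicle-treated wt1 cultures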; settings: S. cerevisiae wt1 strain (SPY 50644) growth inhibition, hits give high values
In short: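 The wt1 strain was treated with compounds, and growth was compared with vehicle-treated cultures to give inhibition.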

[3] = NCI Yeast Anticancer Drug Screen. Data for the rad50EPP+ strain (AID 151);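 also: 0% = growth of vehicle-treated control cultures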; settings: S. cerevisiae rad50 mutant strain, hits give high values
In short: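 Genetically defined yeast (rad50EPP+, DNA damage repair alteration) is grown with compound, and inhibition of growth is expressed relative to vehicle-treated controls.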

[4] = NCI Yeast Anticancer Drug Screen. Data for the mgt1 strain (AID 153); settings: S. cerevisiae mgt1 mutant growth inhibition, hits give high values
In short: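 In the mgt1 strain, test compounds were added and growth inhibition was determined relative to vehicle-treated controls.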

[5] = NCI Yeast Anticancer Drug Screen. Data for the rad50 strain (AID 155);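 also: 0% = growth of vehicle-only cultures of the same strain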; settings: S. cerevisiae rad50 strain growth inhibition, hits give high values
In short: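 Cells are treated with compound, grown, and their growth is then scored against vehicle-only cultures of the same repair-deficient yeast strain.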

[6] = NCI Yeast Anticancer Drug Screen. Data for the mec2-1 strain (AID 157); settings: S. cerevisiae mec2-1 strain, hits give high values
In short: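 Each compound was tested on mec2-1 yeast, a strain altered in DNA damage repair or cell cycle control. Growth inhibition is reported relative to vehicle.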

[7] = NCI Yeast Anticancer Drug Screen. Data for the rad14 strain (AID 159);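 also: 0% = growth of vehicle-treated control cultures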; settings: S. cerevisiae rad14 strain growth inhibition, hits give high values
In short: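 Readout: yeast growth inhibition, referenced to vehicle-only cultures. Strain bears a defined alteration in DNA damage repair.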

[8] = NCI Yeast Anticancer Drug Screen. Data for the sgs1 mgt1 strain (AID 161);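 also: 0% = growth of cultures given vehicle only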; settings: S. cerevisiae sgs1 mgt1 strain, hits give high values
In short: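 Test agents were incubated with a DNA-repair-mutant yeast strain. Growth was then read and compared against vehicle-treated controls.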

[9] = NCI Yeast Anticancer Drug Screen. Data for the CLN2oe strain (AID 163);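 also: 0% = growth of vehicle-only control cultures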; settings: S. cerevisiae CLN2oe strain, hits give high values
In short: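 First, the altered yeast strain was treated with each compound; second, its growth was measured; finally, inhibition was derived by comparison with vehicle controls.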

[10] = NCI Yeast Anticancer Drug Screen. Data for the cln2 rad14 strain (AID 165);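 also: 0% = growth equal to vehicle treated cultures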; settings: S. cerevisiae cln2 rad14 strain, hits give high values
In short: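 Test compounds were added to cln2 rad14 yeast cultures; inhibition of growth was then determined by comparison with vehicle treatment.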

[11] = NCI Yeast Anticancer Drug Screen. Data for the bub3 strain (AID 167); settings: S. cerevisiae bub3 mutant strain, hits give high values
In short: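 Part of a panel of yeast mutants defective in DNA damage repair or cell cycle regulation. Each strain is grown with compound, and inhibition is calculated relative to solvent-treated cultures.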

[12] = NCI Yeast Anticancer Drug Screen. Data for the wt2 strain (AID 169);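 also: 0% = growth of vehicle-treated yeast cultures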; settings: S. cerevisiae wt2 strain growth inhibition, hits give high values
In short: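 The panel's yeast strains carry defined changes in DNA repair or cell cycle genes. Each strain is grown with compound, and growth loss is scored relative to vehicle.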

[13] = NCI Yeast Anticancer Drug Screen. Data for the mlh1 strain (AID 171);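 also: 0% = growth of vehicle-treated control cultures of the same strain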; settings: S. cerevisiae mlh1 strain growth inhibition, hits give high values
In short: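 Inhibition values reflect reduced yeast growth in the presence of compound, referenced to vehicle controls, using a strain chosen for its alteration in DNA repair or cell cycle control.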

[14] = NCI Yeast Anticancer Drug Screen. Data for the sgs1 strain (AID 173);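 also: 0% = growth of vehicle-only control cultures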; settings: S. cerevisiae sgs1 mutant, hits give high values
In short: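 Vehicle-treated cultures served as reference for growth inhibition of a yeast strain altered in DNA damage repair or cell cycle control after compound exposure.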

[15] = NCI Yeast Anticancer Drug Screen. Data for the mlh1 rad18 strain (AID 175); settings: S. cerevisiae mlh1 rad18 strain growth inhibition, hits give high values
In short: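 Inhibition values reflect reduced growth of mutant yeast versus vehicle-treated controls following compound exposure; the mutations affect DNA damage repair.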

[16] = NCI Yeast Anticancer Drug Screen. Data for the rad18 strain (AID 177); settings: S. cerevisiae rad18 mutant growth inhibition, hits give high values
In short: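 Steps: expose repair-mutant yeast to compound; measure growth; express as inhibition relative to vehicle control.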

[17] = at 5.0 µM (retest, dose inferred, filed as 0.5)
[18] = at 50.0 µM (retest, dose inferred, filed as 5.0)

[O-][n+]1c2ccc(O)cc2nc2ccc(Cl)cc21
growth inhibition ([1]; at 1.2 µM): 5%
growth inhibition ([1]; at 3.7 µM): 19%
growth inhibition ([1]; at 11.0 µM): 45%
growth inhibition ([1]; at 33.0 µM): 75% (active)
growth inhibition ([1]; at 100.0 µM): 75% (active)
growth inhibition ([2]; at 1.2 µM): 4%
growth inhibition ([2]; at 3.7 µM): 9%
growth inhibition ([2]; at 11.0 µM): 23%
growth inhibition ([2]; at 33.0 µM): 34%
growth inhibition ([2]; at 100.0 µM): 53%
growth inhibition ([3]; at 1.2 µM): 5%
growth inhibition ([3]; at 3.7 µM): 16%
growth inhibition ([3]; at 11.0 µM): 37%
growth inhibition ([3]; at 33.0 µM): 57%
growth inhibition ([3]; at 100.0 µM): 56%
growth inhibition ([4]; at 1.2 µM): 8%
growth inhibition ([4]; at 3.7 µM): 22%
growth inhibition ([4]; at 11.0 µM): 34%
growth inhibition ([4]; at 33.0 µM): 65%
growth inhibition ([4]; at 100.0 µM): 81% (active)
growth inhibition ([5]; at 1.2 µM): 6%
growth inhibition ([5]; at 3.7 µM): 24%
growth inhibition [5, 17]: -5%
growth inhibition ([5]; at 11.0 µM): 51%
growth inhibition ([5]; at 33.0 µM): 81% (active)
growth inhibition [5, 18]: 17%
growth inhibition ([5]; at 50.0 µM): 81.9% (active)
growth inhibition ([5]; at 100.0 µM): 84% (active)
growth inhibition ([6]; at 1.2 µM): 0%
growth inhibition ([6]; at 3.7 µM): 9%
growth inhibition [6, 17]: 5%
growth inhibition ([6]; at 11.0 µM): 25%
growth inhibition ([6]; at 33.0 µM): 41%
growth inhibition [6, 18]: -13%
growth inhibition ([6]; at 50.0 µM): 75% (active)
growth inhibition ([6]; at 100.0 µM): 51%
growth inhibition ([7]; at 1.2 µM): 0%
growth inhibition ([7]; at 3.7 µM): 8%
growth inhibition ([7]; at 11.0 µM): 30%
growth inhibition ([7]; at 33.0 µM): 58%
growth inhibition ([7]; at 100.0 µM): 73% (active)
growth inhibition [8, 17]: -12%
growth inhibition [8, 18]: -1%
growth inhibition ([8]; at 50.0 µM): 67%
growth inhibition ([9]; at 1.2 µM): 0%
growth inhibition ([9]; at 3.7 µM): 9%
growth inhibition ([9]; at 11.0 µM): 20%
growth inhibition ([9]; at 33.0 µM): 34%
growth inhibition ([9]; at 100.0 µM): 49%
growth inhibition [10, 17]: -4%
growth inhibition [10, 18]: 9%
growth inhibition ([10]; at 50.0 µM): 43.1%
growth inhibition ([11]; at 1.2 µM): 5%
growth inhibition ([11]; at 3.7 µM): 2%
growth inhibition [11, 17]: -7%
growth inhibition ([11]; at 11.0 µM): 23%
growth inhibition ([11]; at 33.0 µM): 41%
growth inhibition [11, 18]: 11%
growth inhibition ([11]; at 50.0 µM): 78.8% (active)
growth inhibition ([11]; at 100.0 µM): 59%
growth inhibition ([12]; at 1.2 µM): 5%
growth inhibition ([12]; at 3.7 µM): 11%
growth inhibition ([12]; at 11.0 µM): 26%
growth inhibition ([12]; at 33.0 µM): 46%
growth inhibition ([12]; at 100.0 µM): 61%
growth inhibition ([13]; at 1.2 µM): 4%
growth inhibition ([13]; at 3.7 µM): 10%
growth inhibition ([13]; at 11.0 µM): 28%
growth inhibition ([13]; at 33.0 µM): 62%
growth inhibition ([13]; at 100.0 µM): 78% (active)
growth inhibition ([14]; at 1.2 µM): 4%
growth inhibition ([14]; at 3.7 µM): 10%
growth inhibition ([14]; at 11.0 µM): 26%
growth inhibition ([14]; at 33.0 µM): 46%
growth inhibition ([14]; at 100.0 µM): 59%
growth inhibition [15, 17]: -24%
growth inhibition [15, 18]: 53%
growth inhibition ([15]; at 50.0 µM): 86.8% (active)
growth inhibition ([16]; at 1.2 µM): 7%
growth inhibition ([16]; at 3.7 µM): 23%
growth inhibition ([16]; at 11.0 µM): 47%
growth inhibition ([16]; at 33.0 µM): 79% (active)
growth inhibition ([16]; at 100.0 µM): 82% (active)
